# A selection: hits, their analogues and other compounds. The true share with any hit is near 2.4%.
# D2 PAM-1: Beta-Arrestin HTS for Positive Allosteric Modulators of the Human D2 Dopamine Receptor: Potentiators; potentiation, % (no concentration beside the values); AID 624464, 2012; DiscoveRx D2 beta-arrestin cells, luminescence, 90 min; 100% = 57 uM dopamine signal; 360,000 compounds, 0.23% hits; in the data active = potentiation above about 50%; inconclusive = mostly about 30% to 49%
#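 PathHunter D2 cells, attached overnight at 37 deg C, received compound in DMSO plus dopamine at EC20 (50 nM final) for 90 min at 37 deg C. Beta-arrestin recruitment was read as luminescence after 1 h with detection reagent at ambient temperature.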
# D2 ag-1: Beta-Arrestin HTS for Positive Allosteric Modulators of the Human D2 Dopamine Receptor: Agonists; DiscoveRx PathHunter D2 beta-arrestin, luminescence, 90 min; 100% = 57 uM dopamine signal; activation, % (test concentration not listed); 360,000 compounds, 0.084% hits; AID 624465, 2012; in the data active = activation above about 40%; inconclusive = between about 15% and that limit
#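 DiscoveRx PathHunter D2 beta-arrestin cells (2,100/well) attached overnight, then compound-stimulated 90 min at 37 C in HBSS/10 mM HEPES/0.1% Tween-20 buffer; beta-galactosidase complementation read by luminescence after 1 h at ambient temperature. Dopamine 57 uM final (EC100) as control.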
# D2 PAM-2: HTS Assay for Positive Allosteric Modulators of the Human D2 Dopamine Receptor: Primary Screen for Potentiators; AID 485347, 2010; potentiation, % at 10 µM; D(2) dopamine receptor (Homo sapiens), P14416; 340,000 compounds, 0.34% hits; HEK293 T-REx D2, calcium flux, EC20 dopamine potentiation;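 active = potentiation over 3 SD above the plate norm, cut at about 30% in these data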
#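 Tetracycline-induced Hek293 Trex D2 cells, force-coupled to calcium, loaded with no-wash calcium dye. Compound added with 180 s kinetic read for agonism, then EC20 dopamine and a further 180 s read for potentiation.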
# D2 ag-2: HTS Assay for Allosteric Agonists of the Human D2 Dopamine Receptor: Primary Screen for Agonists | HEK293 T-REx D2 cells, calcium flux agonist mode | activation, % at 2 µM | 340,000 compounds, 0.53% hits | AID 485358, 2010;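 active = activation over 3 SD above normal in the single-dose calcium agonist read, cut at about 30% in these data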
#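 HEK293 Trex D2 cells, tetracycline-induced, o/n 30 C 5% CO2; no-wash Ca dye, RT 30–90 min; 10-cycle baseline, 23 nl cpd added, kinetic Ca read 180 s; agonist hits = positive Ca response.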
# D2 antagonist: HTS Assay for Allosteric Antagonists of the Human D2 Dopamine Receptor: Primary Screen for Antagonists; inhibition, % at 10 µM; D(2) dopamine receptor (Homo sapiens), P14416; HEK293 TREx D2 cells, calcium flux, dopamine EC80; AID 485344, 2010; 340,000 compounds, 2% hits; in the data active = inhibition above about 30%; inactive = below that, where a call was filed
#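 Antagonism is scored as inhibition of an EC80 dopamine-evoked calcium signal in a force-coupled, tetracycline-inducible HEK293 T-REx D2 line, with compound present 180 s before agonist.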
# D3 ag: qHTS of D3 Dopamine Receptor Agonist: D3 Dopamine Receptor B-arrestin Agonist Confirmatory Assay; shares compounds with D2 ag-2; DiscoveRx D3 beta-arrestin cells, luminescence, 90 min; Potency, µM (titrated, usually from 76.9 µM), actives largely listed as activators; 2,300 compounds, 4% hits; also: nearly all actives have a fitted effect of over 70% in size
# Target sequence (P35462 whole entry, looked up): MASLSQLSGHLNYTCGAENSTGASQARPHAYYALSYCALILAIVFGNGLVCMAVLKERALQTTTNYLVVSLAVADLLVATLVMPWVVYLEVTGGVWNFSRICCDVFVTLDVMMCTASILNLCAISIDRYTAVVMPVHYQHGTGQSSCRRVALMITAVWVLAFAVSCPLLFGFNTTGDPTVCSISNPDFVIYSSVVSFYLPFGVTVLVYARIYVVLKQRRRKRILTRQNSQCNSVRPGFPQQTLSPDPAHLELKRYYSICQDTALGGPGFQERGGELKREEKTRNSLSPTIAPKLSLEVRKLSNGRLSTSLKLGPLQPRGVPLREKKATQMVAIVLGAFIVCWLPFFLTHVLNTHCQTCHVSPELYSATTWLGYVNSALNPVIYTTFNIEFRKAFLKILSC
# D2 ag-3: qHTS of D3 Dopamine Receptor Agonist: D2 Dopamine Receptor B-arrestin Agonist Counterscreen. shares compounds with D2 ag-2. DiscoveRx PathHunter D2 beta-arrestin, luminescence, 90 min; response scale: percent relative to full dopamine signal. Potency, µM (highest dose often 76.9 µM), hits mostly activators. 2,300 compounds, 5.9% hits. AID 720507, 2013; also: nearly all actives have a fitted effect of over 70% in size
# Hits are given with their value; – = inactive; ? = inconclusive; · = not tested or not shown; ! = a repeat was not active. Unless noted, calls follow the shape of the dose curve; as a rule, active = well fitted activation curve with a large enough effect; inconclusive = small, poorly fitted or top-dose-only effect; inactive = flat fitted curve, though single readings scatter.
SMILES,D2 PAM-1,D2 ag-1,D2 PAM-2,D2 ag-2,D2 antagonist,D3 ag,D2 ag-3
COC(=O)C1=C(c2ccc(OC(F)(F)F)cc2)C[C@@H]2CC[C@H]1N2C(=O)N1CCOCC1,–,–,–,–,–,–,–
O=C1c2ccccc2-c2c1nc1c([n+]2[O-])CCCC1,–,–,–,–,–,–,–
Cc1ccsc1C(=O)C1CCCN(Cc2ccn[nH]2)C1 (stereo not drawn),–,–,–,–,–,·,·
Cc1cc(C)cc(NC(=O)CN2C(=O)CN=C(c3ccccc3)c3cc(Cl)ccc32)c1,·,·,–,–,·,·,·
CCN1/C(=C/C=C/C2=[N+](CC)c3ccccc3C2(C)C)C(C)(C)c2ccccc21,–,–,·,·,·,·,·
CCC(CO)NC(=O)C1C=C2c3cccc4[nH]cc(c34)CC2N(C)C1 (stereo not drawn),?,114,–,84,81,2.8µM,7.1µM
CC[C@@H](CO)NC(=O)[C@@H]1C=C2c3cccc4c3c(cn4C)C[C@H]2N(C)C1,–,–,–,54!,47,?,–
CCOc1ccc2nc(NC(=O)c3cccn(Cc4ccc(Cl)cc4)c3=O)sc2c1,·,·,–,·,·,·,·
O=C1CN=C(c2ccccc2)c2cc(Cl)ccc2N1,–,–,·,·,·,·,·
COC(=O)C1=C(c2ccc(OCc3ccccc3)cc2)C[C@@H]2CC[C@H]1N2C(=O)NCc1ccc(F)cc1,–,–,·,·,·,·,·
COC(=O)C1=C(c2c(C)noc2C)C[C@@H]2CC[C@H]1N2C(=O)NC(C)C,–,–,–,–,42,–,–
O=C(COc1ccc(Br)cc1)Nc1ccc(Cl)cc1C(=O)c1ccccc1,·,·,–,–,·,·,·
COc1ccc2c(c1OC)CN1CCc3cc4c(cc3[C@H]1C2)OCO4,–,–,–,–,–,·,·
CCCNC(=O)N1[C@H]2CC[C@@H]1C(C(=O)OC)=C(c1ccc(-c3ccccc3)c(F)c1)C2,–,–,–,–,–,–,?
O=C(CCN1CC=C(c2ccccc2)CC1)NCc1ccccc1,–,–,·,·,·,·,·
CN1/C(=C\C=Nc2ccccc2)C(C)(C)c2ccccc21,–,–,–,–,–,·,·
COc1ccc(CN2CCN(c3ccccc3F)CC2)cc1O,–,–,·,·,·,–,–
NC1CCc2cc(O)c(O)cc2C1 (stereo not drawn),103,100,–,91,101,0.022µM,0.014µM
N#Cc1cc2c(nc1SCC(=O)Nc1cccc(C(F)(F)F)c1)C1CCN2CC1,·,·,–,–,·,·,·
Cc1ccccc1Cn1cccc(C(=O)Nc2cc(Cl)ccc2C#N)c1=O,·,·,–,·,·,·,·
N#C/C(N)=C(/N)C#N,–,–,–,–,–,–,–
CCOc1ccc(CN2C(=O)c3ccccc3Sc3ccc(C(=O)N4CCC5(CC4)OCCO5)cc32)cc1,·,·,–,–,·,·,·
CCN(CC)P(=O)(/C=C(\Cl)c1ccccc1)/C=C(\Cl)c1ccccc1,–,–,–,–,–,–,–
COc1c2c(cc3c1OCO3)CC[N+](C)=C2,–,–,–,–,–,–,–
COC(=O)C1=C(c2ccc(-c3ccccc3)c(F)c2)C[C@@H]2CC[C@H]1N2C(=O)NCCOc1ccccc1Cl,–,–,–,–,–,–,–
SMILES,D2 PAM-1,D2 ag-1,D2 PAM-2,D2 ag-2,D2 antagonist,D3 ag,D2 ag-3
COc1ccc(Cl)cc1NC(=O)CN1C(=O)CN=C(c2ccccc2)c2cc(Cl)ccc21,·,·,–,–,·,·,·
COC(=O)C1=C(c2ccc(OCc3ccccc3)cc2)C[C@@H]2CC[C@H]1N2C(=O)NCc1ccc(N(C)C)cc1,–,–,–,–,–,–,–
O=c1c2ccccc2nc(/C=C\c2ccc(F)cc2)n1-c1ccccc1F,·,·,–,–,·,·,·
NCC(O)c1cc(O)c(O)cc1F (stereo not drawn),–,–,–,66.8,81.2,–,12.6µM
COc1ccccc1N1CCN(Cc2ccc(F)cc2)CC1,–,–,–,38.4,75.9,–,–
CCN(CC)S(=O)(=O)c1cc(NC(=O)C(C)N2CC=C(c3ccccc3)CC2)ccc1C (stereo not drawn),–,?,–,44,–,–,?
c1ccc(C2CC2)c(OCC2=NCCN2)c1,–,–,–,–,47.0,–,–
O=C1CC(c2ccc(F)cc2)c2c(c3ccccc3oc2=O)O1 (stereo not drawn),·,·,–,·,·,·,·
O=[N+]([O-])c1ccccc1CN1CC=C(c2ccc(F)cc2)CC1,–,–,–,–,–,·,·
COC(=O)C1=C(c2c(C)noc2C)C[C@@H]2CC[C@H]1N2C(=O)NCCO,–,–,–,–,–,·,·
Cc1ccc(OCC(=O)N2CCN(CCc3ccncc3)CC2)cc1C,·,·,–,–,·,·,·
O=C(Nc1ccon1)c1cccn(Cc2cccc([N+](=O)[O-])c2)c1=O,·,·,–,–,·,·,·
O=C(CN1CC=C(c2ccccc2)CC1)NC(=O)NCc1ccco1,–,–,–,54,40,–,–
COC(=O)c1cncn1C(C)c1ccccc1 (stereo not drawn),–,–,–,–,–,·,·
COC(=O)C1=C(c2cc3ccccc3s2)C[C@@H]2CC[C@H]1N2C(=O)NC1CC1,–,–,·,·,·,·,·
COC(=O)C1=C(c2cc3ccccc3s2)C[C@@H]2CC[C@H]1N2C,–,–,–,–,58.2,–,–
CCOc1ccc(NC(=O)Cn2cc(C(=O)c3ccccc3)c3ccccc32)cc1,·,·,–,–,·,·,·
COC(=O)C1=C(c2ccc(OC(F)(F)F)cc2)C[C@@H]2CC[C@H]1N2C(=O)NC1CC1,–,–,–,–,–,–,–
CC(C)(C)c1cc(C=C(C#N)C#N)cc(C(C)(C)C)c1O,–,–,–,–,–,?,–
CC(C)N1CCN(Cc2cccc([N+](=O)[O-])c2)CC1,–,–,·,–,–,·,·
O=C1CN=C(c2ccccc2)c2cc(Cl)ccc2N1Cc1ccc(Cl)cc1,·,·,–,–,·,·,·
CC(C)C[C@H]1C(=O)N2CCC[C@H]2[C@]2(O)O[C@](NC(=O)[C@@H]3C=C4c5cccc6[nH]cc(c56)C[C@H]4N(C)C3)(C(C)C)C(=O)N12,?,106,–,76,72,?,1µM
NCCCN1CCN(c2ccccc2)CC1,–,?,–,–,95,–,–
